Targets with a hit are over-represented here; the source holds about 8,800 in all. About 0.5% of all pairs of compound and target were hits. A number with no mark means an inactive call.
Columns and labels:
Assay in all cases: log2 fold change, soluble protein after heating vs DMSO (PISA); higher = thermal stabilisation; K562 lysate, 10 uM; active = over 0.2 and 3.5 SD of the protein, either way, in both replicates (recomputed)
entospletinib = compound: c1cn2cc(-c3ccc4cn[nH]c4c3)nc(Nc3ccc(N4CCOCC4)cc3)c2n1 [entospletinib]
Outline: (§1)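 Values give the log-two fold change in thermal stability against solvent controls, from duplicates. Crude K562 extract at 1 mg/mL protein, made by dounce homogenisation in PBS pH 7.4 with 1 mM MgCl2, was treated with 10 μM compound for 30 min. After 3 min heating across 48°C-58°C, aliquots were pooled, adjusted to 0.5% NP-40 at 4°C and centrifuged at 21,000xg for 90 min. The supernatant was measured by TMTpro 16plex LC-MS/MS with channel sums equalised.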

[1] = compound: NCC(=O)Nc1ccc(-n2nc(C(F)(F)F)cc2-c2ccc3c(ccc4ccccc43)c2)cc1
Outline: as §1

vorinostat = compound: O=C(CCCCCCC(=O)Nc1ccccc1)NO [vorinostat]
Outline: as §1

silmitasertib = compound: O=C(O)c1ccc2c(c1)nc(Nc1cccc(Cl)c1)c1ccncc12 [silmitasertib]
Outline: as §1

[2] = compound: O=C1NC(=O)C(c2cnc3ccccn23)=C1c1cn2c3c(cc(F)cc13)CN(C(=O)N1CCCCC1)CC2
Outline: as §1

Sequence of UniProt Q9BXX2 (Q9BXX2 whole entry, looked up): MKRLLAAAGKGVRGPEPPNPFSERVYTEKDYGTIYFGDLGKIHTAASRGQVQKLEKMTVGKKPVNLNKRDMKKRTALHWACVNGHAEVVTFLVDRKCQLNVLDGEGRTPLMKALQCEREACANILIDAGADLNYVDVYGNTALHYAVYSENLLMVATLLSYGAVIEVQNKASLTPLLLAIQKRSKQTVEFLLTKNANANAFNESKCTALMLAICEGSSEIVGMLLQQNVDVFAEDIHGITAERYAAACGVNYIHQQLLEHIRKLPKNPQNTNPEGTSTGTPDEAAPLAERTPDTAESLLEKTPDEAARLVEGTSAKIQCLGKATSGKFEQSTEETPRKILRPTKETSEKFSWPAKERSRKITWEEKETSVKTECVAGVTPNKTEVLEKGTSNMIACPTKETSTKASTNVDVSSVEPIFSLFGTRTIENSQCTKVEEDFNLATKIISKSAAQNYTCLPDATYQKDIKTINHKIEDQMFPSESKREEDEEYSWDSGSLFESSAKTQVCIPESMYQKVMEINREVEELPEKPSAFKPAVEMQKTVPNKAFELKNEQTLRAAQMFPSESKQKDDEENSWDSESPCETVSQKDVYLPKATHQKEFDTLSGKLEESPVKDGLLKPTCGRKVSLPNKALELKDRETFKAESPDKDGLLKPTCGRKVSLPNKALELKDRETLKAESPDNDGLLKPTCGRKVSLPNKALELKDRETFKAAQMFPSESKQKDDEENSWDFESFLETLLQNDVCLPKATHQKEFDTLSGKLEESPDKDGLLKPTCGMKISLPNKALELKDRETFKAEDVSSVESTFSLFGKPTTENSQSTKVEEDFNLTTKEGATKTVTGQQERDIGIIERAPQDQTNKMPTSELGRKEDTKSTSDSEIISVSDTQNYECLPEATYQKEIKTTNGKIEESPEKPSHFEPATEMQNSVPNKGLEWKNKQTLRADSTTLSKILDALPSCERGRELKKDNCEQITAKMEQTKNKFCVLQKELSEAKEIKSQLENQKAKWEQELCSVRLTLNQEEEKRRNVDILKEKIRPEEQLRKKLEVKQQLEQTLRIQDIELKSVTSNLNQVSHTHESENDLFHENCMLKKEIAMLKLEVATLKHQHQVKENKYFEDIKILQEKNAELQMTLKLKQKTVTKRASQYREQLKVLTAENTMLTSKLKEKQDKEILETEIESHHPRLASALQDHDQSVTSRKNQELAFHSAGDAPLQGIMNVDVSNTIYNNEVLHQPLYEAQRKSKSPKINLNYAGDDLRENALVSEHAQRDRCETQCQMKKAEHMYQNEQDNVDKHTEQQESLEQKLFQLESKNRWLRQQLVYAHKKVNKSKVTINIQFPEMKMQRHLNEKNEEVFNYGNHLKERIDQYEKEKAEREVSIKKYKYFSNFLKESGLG
Sequence of UniProt P31751 (P31751 whole entry, looked up): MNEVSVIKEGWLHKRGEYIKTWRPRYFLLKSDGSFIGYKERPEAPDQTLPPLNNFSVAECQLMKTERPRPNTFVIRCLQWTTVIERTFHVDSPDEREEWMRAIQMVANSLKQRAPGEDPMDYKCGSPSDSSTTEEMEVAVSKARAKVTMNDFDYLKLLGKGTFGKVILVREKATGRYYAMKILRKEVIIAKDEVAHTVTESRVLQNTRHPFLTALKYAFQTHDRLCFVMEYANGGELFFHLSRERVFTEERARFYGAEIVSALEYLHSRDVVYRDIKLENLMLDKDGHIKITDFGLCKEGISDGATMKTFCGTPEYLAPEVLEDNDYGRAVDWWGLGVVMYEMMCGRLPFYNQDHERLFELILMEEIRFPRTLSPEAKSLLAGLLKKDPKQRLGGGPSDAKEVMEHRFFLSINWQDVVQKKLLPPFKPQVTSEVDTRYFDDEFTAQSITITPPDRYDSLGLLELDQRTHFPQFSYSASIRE
Sequence of UniProt Q99943 (Q99943 whole entry, looked up): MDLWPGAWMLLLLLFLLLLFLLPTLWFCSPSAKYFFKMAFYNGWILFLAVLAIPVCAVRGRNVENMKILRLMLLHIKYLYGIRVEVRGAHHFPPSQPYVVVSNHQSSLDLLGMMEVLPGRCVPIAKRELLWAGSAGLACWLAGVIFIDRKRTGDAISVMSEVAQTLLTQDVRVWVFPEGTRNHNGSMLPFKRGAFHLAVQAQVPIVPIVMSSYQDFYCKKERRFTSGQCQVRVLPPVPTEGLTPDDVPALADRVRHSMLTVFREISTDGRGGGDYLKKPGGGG
Sequence of UniProt P54886 (P54886 whole entry, looked up): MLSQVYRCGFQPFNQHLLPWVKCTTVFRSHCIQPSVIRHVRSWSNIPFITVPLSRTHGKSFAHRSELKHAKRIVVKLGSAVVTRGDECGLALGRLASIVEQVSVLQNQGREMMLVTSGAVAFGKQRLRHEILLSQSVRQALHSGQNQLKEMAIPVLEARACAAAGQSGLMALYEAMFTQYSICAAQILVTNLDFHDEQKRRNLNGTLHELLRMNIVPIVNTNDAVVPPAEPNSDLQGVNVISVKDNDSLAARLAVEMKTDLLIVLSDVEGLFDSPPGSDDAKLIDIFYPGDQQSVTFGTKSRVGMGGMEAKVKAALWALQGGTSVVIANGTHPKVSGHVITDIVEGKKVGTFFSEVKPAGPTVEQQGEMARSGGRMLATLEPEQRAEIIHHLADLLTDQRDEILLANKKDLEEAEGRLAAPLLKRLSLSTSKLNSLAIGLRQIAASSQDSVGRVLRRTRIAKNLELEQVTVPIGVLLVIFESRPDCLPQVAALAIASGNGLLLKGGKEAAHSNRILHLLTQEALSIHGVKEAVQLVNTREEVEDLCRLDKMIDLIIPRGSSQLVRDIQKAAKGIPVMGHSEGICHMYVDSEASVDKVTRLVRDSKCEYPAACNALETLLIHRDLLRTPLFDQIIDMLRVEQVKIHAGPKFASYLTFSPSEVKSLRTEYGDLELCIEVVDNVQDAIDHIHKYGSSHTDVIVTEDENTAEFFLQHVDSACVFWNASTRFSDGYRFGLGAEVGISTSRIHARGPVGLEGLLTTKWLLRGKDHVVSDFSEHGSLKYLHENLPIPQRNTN
Sequence of UniProt Q7L211 (Q7L211 whole entry, looked up): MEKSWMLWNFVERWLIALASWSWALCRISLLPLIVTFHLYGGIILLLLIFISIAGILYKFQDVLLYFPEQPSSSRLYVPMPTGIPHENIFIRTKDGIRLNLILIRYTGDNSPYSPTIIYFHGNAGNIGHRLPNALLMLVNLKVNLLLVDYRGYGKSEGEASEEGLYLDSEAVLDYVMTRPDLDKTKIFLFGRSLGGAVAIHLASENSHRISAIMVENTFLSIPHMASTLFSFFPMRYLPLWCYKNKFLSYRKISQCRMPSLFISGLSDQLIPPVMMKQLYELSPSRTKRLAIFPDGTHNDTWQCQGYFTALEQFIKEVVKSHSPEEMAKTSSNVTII
Sequence of UniProt Q2VPB7 (Q2VPB7 whole entry, looked up): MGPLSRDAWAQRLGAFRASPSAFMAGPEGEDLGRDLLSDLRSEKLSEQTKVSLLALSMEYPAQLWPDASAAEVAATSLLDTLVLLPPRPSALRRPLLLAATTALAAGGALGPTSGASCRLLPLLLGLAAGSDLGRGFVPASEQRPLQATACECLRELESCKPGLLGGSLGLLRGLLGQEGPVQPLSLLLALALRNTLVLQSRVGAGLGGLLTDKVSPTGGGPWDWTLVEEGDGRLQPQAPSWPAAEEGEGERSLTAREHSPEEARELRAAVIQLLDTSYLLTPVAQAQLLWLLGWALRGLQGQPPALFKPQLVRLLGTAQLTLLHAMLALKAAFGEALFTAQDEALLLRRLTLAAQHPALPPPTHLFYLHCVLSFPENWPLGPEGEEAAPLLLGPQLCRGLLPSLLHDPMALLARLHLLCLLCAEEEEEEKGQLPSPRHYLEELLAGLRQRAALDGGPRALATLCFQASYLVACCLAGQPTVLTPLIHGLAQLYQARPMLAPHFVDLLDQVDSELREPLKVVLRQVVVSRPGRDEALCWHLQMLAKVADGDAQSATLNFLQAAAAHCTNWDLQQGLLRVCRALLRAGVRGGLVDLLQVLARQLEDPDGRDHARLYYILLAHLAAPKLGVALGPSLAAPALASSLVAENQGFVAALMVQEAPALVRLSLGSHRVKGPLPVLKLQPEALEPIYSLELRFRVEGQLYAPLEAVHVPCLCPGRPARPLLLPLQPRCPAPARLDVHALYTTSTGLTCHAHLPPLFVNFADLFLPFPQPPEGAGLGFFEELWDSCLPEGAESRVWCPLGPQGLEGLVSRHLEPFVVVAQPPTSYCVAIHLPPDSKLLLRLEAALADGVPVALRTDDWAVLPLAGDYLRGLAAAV
Sequence of UniProt P35611 (P35611 whole entry, looked up): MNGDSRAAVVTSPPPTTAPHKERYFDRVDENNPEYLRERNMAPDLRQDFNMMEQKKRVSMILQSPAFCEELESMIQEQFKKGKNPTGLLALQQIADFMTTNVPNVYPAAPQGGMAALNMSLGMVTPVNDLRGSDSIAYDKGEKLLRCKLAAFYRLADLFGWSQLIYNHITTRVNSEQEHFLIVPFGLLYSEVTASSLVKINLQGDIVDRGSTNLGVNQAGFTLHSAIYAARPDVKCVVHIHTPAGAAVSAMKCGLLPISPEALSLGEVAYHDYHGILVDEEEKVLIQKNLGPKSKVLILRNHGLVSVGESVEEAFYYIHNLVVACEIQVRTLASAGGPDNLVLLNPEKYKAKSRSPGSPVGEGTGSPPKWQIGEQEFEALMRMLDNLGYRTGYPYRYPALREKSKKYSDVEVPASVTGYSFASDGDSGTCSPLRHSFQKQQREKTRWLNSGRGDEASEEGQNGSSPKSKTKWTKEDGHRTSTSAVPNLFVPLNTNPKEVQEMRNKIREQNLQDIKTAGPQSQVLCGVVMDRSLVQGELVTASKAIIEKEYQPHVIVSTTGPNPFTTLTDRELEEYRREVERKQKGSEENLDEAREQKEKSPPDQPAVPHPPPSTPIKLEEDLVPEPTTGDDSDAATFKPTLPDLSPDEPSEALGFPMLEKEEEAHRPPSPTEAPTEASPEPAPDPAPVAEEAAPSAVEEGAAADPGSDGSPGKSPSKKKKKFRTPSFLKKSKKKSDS
Sequence of UniProt Q9P1F3 (Q9P1F3 whole entry, looked up): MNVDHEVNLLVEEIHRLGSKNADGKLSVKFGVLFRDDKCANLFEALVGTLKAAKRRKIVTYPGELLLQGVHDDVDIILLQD

Target | log2 fold change (entospletinib) | log2 fold change [1] | log2 fold change (vorinostat) | log2 fold change (silmitasertib) | log2 fold change [2]
ABI1 isoform 6 (UniProt Q8IZP0) | -0.115 | – | – | – | –
AKT2 (UniProt P31751) | 0.008 | -0.021 | -0.175 | 0.011 | -0.019
ABHD13 (UniProt Q7L211) | -0.12 | 0.023 | – | – | 0.027
AGPAT1 (UniProt Q99943) | 0.003 | -0.027 | -0.27 (active) | 0.106 | -0.029
ALDH18A1 (UniProt P54886) | 0.022 | 0.023 | -0.401 (active) | 0.023 | -0.015
AMDHD2 (UniProt Q9Y303) | – | -0.092 | – | – | 0.042
ABI1 isoform 9 (UniProt Q8IZP0) | 0.018 | 0.046 | 0.026 | -0.025 | 0.03
ANXA11 (UniProt P50995) | 0.031 | -0.003 | -0.117 | 0.044 | -0.018
ACTG1 (UniProt K7EM38) | -0.453 | – | – | – | –
APOBEC3C (UniProt Q9NRW3) | -0.007 | 0.055 | -0.278 (active) | 0.043 | -0.066
ALDH3A1 (UniProt P30838) | – | – | 0.145 | -0.113 | 0.023
ABRACL (UniProt Q9P1F3) | – | – | -0.845 (active) | 0.111 | 0.088
AP5B1 (UniProt Q2VPB7) | 0.022 | – | -0.062 | 0.044 | -0.094
ALDH1A1 (UniProt P00352) | 0.02 | -0.038 | 0.116 | -0.011 | -0.018
ADD1 isoform 4 (UniProt P35611) | 0.056 | 0.037 | 0.237 | -0.148 | –
ANKRD30B (UniProt Q9BXX2) | 0.025 | 0.228 | 0.147 | 0.047 | –
